For eleven compounds, cell viability results are on record in the supplement of paper PMC10981050.

Holding throughout (assay): cell viability relative to vehicle control; higher = less cytotoxic
Common to all, as to conditions: 10 µM

One experiment concerns K562. The essentials:
(§1)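 Each screen used CRISPR-edited mutant and wild-type clones from four leukaemia lines. Compounds were acoustically dispensed at a single 10 µM dose, and CellTiter-Glo luminescence was read after 48 h with the supernatant first removed. Viability was analysed in Genedata Screener and given as percent of the on-plate vehicle control.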

In the next experiment the test system is MARIMO. The essentials: as §1
The next experiment deals with MOLM14. Put shortly: as §1
In a further experiment the test system is OCI-AML2. Put shortly:
as §1

Where “and” joins values, the source holds several entries; their conditions need not be identical. Equal values may be shown once. Where a name gives a salt, the structure may show the parent alone.

Regarding `COc1ccc(S(=O)(=O)N(C(C)=O)c2ccccc2/C=C/c2cc[n+]([O-])cc2)cc1`, the cell viability with K562 (SRSF2 genotype: SRSF2 P95H/wt) was 19.2% and 41.4%; with K562 (SRSF2 genotype: SRSF2 wt/wt), 38.4%; in the experiment on MARIMO (SRSF2 genotype: SRSF2 P95H/wt), 6.78%; in the experiment with MARIMO (SRSF2 genotype: SRSF2 wt/wt) it was 8.02%; in the experiment with MOLM14 (SRSF2 genotype: SRSF2 P95H/wt), 15.9%; in the experiment on MOLM14 (SRSF2 genotype: SRSF2 wt/wt) it was 3.3%. The cell viability stood at 6.25% with OCI-AML2 (SRSF2 genotype: P95H/wt) and 9.13% in the experiment on OCI-AML2 (SRSF2 genotype: wt/wt).

Consider `OC1COC(O)C(O)C1O` (stereo not drawn) [L(+)-Arabinose], for which the cell viability with K562 (SRSF2 genotype: SRSF2 P95H/wt) was 102% and 92.9%; in the experiment with K562 (SRSF2 genotype: SRSF2 wt/wt), 96.7%; with MARIMO (SRSF2 genotype: SRSF2 P95H/wt), 108%; with MARIMO (SRSF2 genotype: SRSF2 wt/wt), 112%; in the experiment with MOLM14 (SRSF2 genotype: SRSF2 P95H/wt) it was 95.5%; in the experiment on MOLM14 (SRSF2 genotype: SRSF2 wt/wt) it was 101%. For the same compound, the results for the cell viability with OCI-AML2 (SRSF2 genotype: P95H/wt) and in the experiment with OCI-AML2 (SRSF2 genotype: wt/wt) were 87.3% and 113%, respectively.

For the compound `Cc1ccc([N+](=O)[O-])cc1S(=O)(=O)N(C)/N=C/c1cnc2ccc(Br)cn12`, the cell viability in the experiment with K562 (SRSF2 genotype: SRSF2 P95H/wt) was 28.6% and 22.3%; in the experiment with K562 (SRSF2 genotype: SRSF2 wt/wt) it was 21%; in the experiment on MARIMO (SRSF2 genotype: SRSF2 P95H/wt) it was 7.47%; with MARIMO (SRSF2 genotype: SRSF2 wt/wt), 3.68%; with MOLM14 (SRSF2 genotype: SRSF2 P95H/wt) it was 0.68%; with MOLM14 (SRSF2 genotype: SRSF2 wt/wt), 0.5%. Further, the cell viability in the experiment on OCI-AML2 (SRSF2 genotype: P95H/wt) stood at 1.7%; with OCI-AML2 (SRSF2 genotype: wt/wt), 17.4%.

As to `NCCNc1ccc(NCCN)c2c1C(=O)c1ccncc1C2=O` [Pixantrone Maleate], the cell viability with K562 (SRSF2 genotype: SRSF2 P95H/wt) was 18.2% and 23.9%; in the experiment with K562 (SRSF2 genotype: SRSF2 wt/wt) it was 20.5%; in the experiment with MARIMO (SRSF2 genotype: SRSF2 P95H/wt) it was 10.7%; in the experiment with MARIMO (SRSF2 genotype: SRSF2 wt/wt), 7.14%; in the experiment on MOLM14 (SRSF2 genotype: SRSF2 P95H/wt), 0.24%; in the experiment on MOLM14 (SRSF2 genotype: SRSF2 wt/wt), 0.35%. In addition, the cell viability stood at 0.25% in the experiment with OCI-AML2 (SRSF2 genotype: P95H/wt) and 0.85% in the experiment on OCI-AML2 (SRSF2 genotype: wt/wt).

On to `O=C(Nc1ccc(-c2ccnc(Nc3ccc(N4CCOCC4)cc3)n2)cc1)C1CCCN1` (stereo not drawn), for which the cell viability is 89.5% and 97.2% in the experiment on K562 (SRSF2 genotype: SRSF2 P95H/wt); 89.5% in the experiment with K562 (SRSF2 genotype: SRSF2 wt/wt); 72.2% with MARIMO (SRSF2 genotype: SRSF2 P95H/wt); 73.5% with MARIMO (SRSF2 genotype: SRSF2 wt/wt); 35.5% in the experiment on MOLM14 (SRSF2 genotype: SRSF2 P95H/wt); 22.4% in the experiment with MOLM14 (SRSF2 genotype: SRSF2 wt/wt). For the same compound, the values for the cell viability in the experiment on OCI-AML2 (SRSF2 genotype: P95H/wt) and in the experiment with OCI-AML2 (SRSF2 genotype: wt/wt) were 43.1% and 39.2%, respectively.

For the compound `O=C(Nc1ccc([N+](=O)[O-])cc1O)Nc1ccccc1Br`, the cell viability in the experiment on K562 (SRSF2 genotype: SRSF2 P95H/wt) was 16.9% and 34.5%; in the experiment on K562 (SRSF2 genotype: SRSF2 wt/wt), 33.9%; in the experiment on MARIMO (SRSF2 genotype: SRSF2 P95H/wt), 7.34%; in the experiment with MARIMO (SRSF2 genotype: SRSF2 wt/wt), 8.23%; in the experiment with MOLM14 (SRSF2 genotype: SRSF2 P95H/wt) it was 13.5%; in the experiment with MOLM14 (SRSF2 genotype: SRSF2 wt/wt), 3.38%. Also, the values for the cell viability in the experiment with OCI-AML2 (SRSF2 genotype: P95H/wt) and in the experiment with OCI-AML2 (SRSF2 genotype: wt/wt) were 8.53% and 10.4%, respectively.

For `CC(C)[C@H](CO)Nc1nc(Nc2cccc(Cl)c2)c2ncn(C(C)C)c2n1` [Purvalanol A], the cell viability is 82.5% and 94.9% with K562 (SRSF2 genotype: SRSF2 P95H/wt); 85.1% with K562 (SRSF2 genotype: SRSF2 wt/wt); 72% in the experiment on MARIMO (SRSF2 genotype: SRSF2 P95H/wt); 83% with MARIMO (SRSF2 genotype: SRSF2 wt/wt); 41.2% in the experiment with MOLM14 (SRSF2 genotype: SRSF2 P95H/wt); 33.9% in the experiment on MOLM14 (SRSF2 genotype: SRSF2 wt/wt). The cell viability in the experiment with OCI-AML2 (SRSF2 genotype: P95H/wt) came out at 47.6%; in the experiment on OCI-AML2 (SRSF2 genotype: wt/wt), 54.3%.

On to `Nc1nc(N)c2nc(-c3cccc(O)c3)c(-c3cccc(O)c3)nc2n1`, for which the cell viability in the experiment with K562 (SRSF2 genotype: SRSF2 P95H/wt) was 95% and 105%; in the experiment on K562 (SRSF2 genotype: SRSF2 wt/wt), 88.6%; in the experiment with MARIMO (SRSF2 genotype: SRSF2 P95H/wt), 111%; in the experiment with MARIMO (SRSF2 genotype: SRSF2 wt/wt) it was 101%; in the experiment on MOLM14 (SRSF2 genotype: SRSF2 P95H/wt), 108%; in the experiment on MOLM14 (SRSF2 genotype: SRSF2 wt/wt), 107%. The cell viability is 98.5% in the experiment with OCI-AML2 (SRSF2 genotype: P95H/wt) and 91.4% with OCI-AML2 (SRSF2 genotype: wt/wt).

In the case of `C[C@]1(O)C[C@@H](c2nc(-c3ccc4ccc(-c5ccccc5)nc4c3)c3c(N)nccn32)C1` [OSI-906 (Linsitinib)], the cell viability in the experiment on K562 (SRSF2 genotype: SRSF2 P95H/wt) was 79.7% and 90.1%; in the experiment with K562 (SRSF2 genotype: SRSF2 wt/wt), 80.6%; in the experiment on MARIMO (SRSF2 genotype: SRSF2 P95H/wt) it was 41.9%; in the experiment on MARIMO (SRSF2 genotype: SRSF2 wt/wt), 40.8%; in the experiment on MOLM14 (SRSF2 genotype: SRSF2 P95H/wt), 72.2%; with MOLM14 (SRSF2 genotype: SRSF2 wt/wt), 82.2%. For the same compound, the cell viability with OCI-AML2 (SRSF2 genotype: P95H/wt) stood at 29.6%; with OCI-AML2 (SRSF2 genotype: wt/wt) it was 38.1%.

`Nc1nccc(Oc2ccc3c(C(=O)Nc4cccc(C(F)(F)F)c4)cccc3c2)n1`: the cell viability with K562 (SRSF2 genotype: SRSF2 P95H/wt) is 86.8% and 94.3%; in the experiment with K562 (SRSF2 genotype: SRSF2 wt/wt), 87.9%; in the experiment with MARIMO (SRSF2 genotype: SRSF2 P95H/wt), 109%; in the experiment with MARIMO (SRSF2 genotype: SRSF2 wt/wt), 125%; with MOLM14 (SRSF2 genotype: SRSF2 P95H/wt) it was 93.6%; in the experiment on MOLM14 (SRSF2 genotype: SRSF2 wt/wt) it was 102%. Besides, the cell viability was 94.8% in the experiment with OCI-AML2 (SRSF2 genotype: P95H/wt) and 106% in the experiment with OCI-AML2 (SRSF2 genotype: wt/wt).

With `CCN(CC)CC#CCOC(=O)C(O)(c1ccccc1)C1CCCCC1` (stereo not drawn) [Oxybutynin (Ditropan)], the cell viability in the experiment on K562 (SRSF2 genotype: SRSF2 P95H/wt) was 97.7% and 102%; in the experiment on K562 (SRSF2 genotype: SRSF2 wt/wt), 104%; in the experiment with MARIMO (SRSF2 genotype: SRSF2 P95H/wt) it was 82.9%; in the experiment on MARIMO (SRSF2 genotype: SRSF2 wt/wt) it was 95.9%; in the experiment on MOLM14 (SRSF2 genotype: SRSF2 P95H/wt), 83.5%; in the experiment on MOLM14 (SRSF2 genotype: SRSF2 wt/wt) it was 100%. Moreover, the cell viability in the experiment with OCI-AML2 (SRSF2 genotype: P95H/wt) was determined as 91.8%; in the experiment with OCI-AML2 (SRSF2 genotype: wt/wt) it was 87%.

The cell viability is a read-out of living cells in per cent, often relative to untreated cells.
